Measurements taken from PubChem BioAssay (NCATS).
Where “and” joins values, the source holds several entries; their conditions need not be identical. Identical values can stand only once. Records with an inconclusive call do not appear. A call without a number means that no potency is given here. Some structures have more than one record in an assay (separate samples or runs), and their calls can disagree. Calls of active or inactive are those of the source. Calls follow the shape of the dose curve; as a rule, active = well fitted curve in the direction sought with a large enough effect; inconclusive = small, poorly fitted or top-dose-only effect, or another doubt; inactive = no such curve, though single readings can be large; an effect the other way counts as inactive or inconclusive.

Assays:
[1] = qHTS Screen of the MIPE 4.0 Collection Against Ewings Sarcoma (TC32) (AID 1259256); also: nearly all actives have a fitted effect of over 45% in size; also: potency is read from the fitted curve at half-maximal effect
How it was run: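 Log-phase cells in RPMI with 5% FBS attached for 4 h, then received compounds as a titration for 48 h at 37C, 5% CO2. Viability was read by CellTiter-Glo luminescence and normalized to DMSO and no-cell wells.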

[2] = qHTS assay to identify small molecule inhibitors of chordoma cells - UCH-1 (AID 1259355); also: nearly all actives have a fitted effect of over 55% in size; also: potency is read from the fitted curve at half-maximal effect; series mostly up to about 46 µM
How it was run: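 Screening used approved and investigational drugs in 15-point titration against 800 seeded cells per well. A fixed combination of auranofin with camptothecin, doxorubicin, rubitecan and topotecan followed compound addition, and growth was scored by CellTiter-Glo after 48hr.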

[3] = P-glycoprotein substrates identified in KB-8-5-11 adenocarcinoma cell line, qHTS therapeutic library screen (AID 1346987); also: nearly all actives have a fitted effect of over 65% in size; also: potency is read from the fitted curve at half-maximal effect
How it was run: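 Compounds are pinned in dose-response onto KB-8-5-11 cells (500 cells/well, colchicine-free medium) and left 72 h at 37 degree C. CellTiter-Glo luminescence then yields AC50 values.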

[4] = qHTS assay to identify small molecule inhibitors of chordoma cells - UCH-2 (AID 1259356); also: potency is read from the fitted curve at half-maximal effect
[5] = Identifying Small Molecule Inhibitors of Pancreatic Cancer Stem Cells (SN12C, Adherent) (AID 1259358);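 also: cell survival measured after 48 h of compound exposure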; also: potency is read from the fitted curve at half-maximal effect
How it was run: (§1)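 Spheroids grown 14 days in stem cell media on hydrogel-coated nonadherent plates; 2D lines seeded directly. Compounds added after 4 h attachment, 48 h at 37C, 5% CO2; CellTiter-Glo luminescence normalized to DMSO (no inhibition) and no-cell wells (full inhibition).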

[6] = Identifying Small Molecule Inhibitors of Pancreatic Cancer Stem Cells (Panc1, Spheroid) (AID 1259359); details: Panc1 spheroid cancer stem cell viability;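 also: potency is read from the fitted curve at half-maximal effect; compound exposure lasted 48 h before reading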
How it was run: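 Spheroids grown 14 days in stem cell media on nonadherent hydrogel before screening; cells attached 4 h, then compound exposure 48 h at 37C, 5% CO2. CellTiter-Glo luminescence normalized to DMSO (no inhibition) and no-cell wells (full inhibition).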

[7] = Identifying Small Molecule Inhibitors of Pancreatic Cancer Stem Cells (SN12C, Spheroid) (AID 1259360); details: Potency: SN12C spheroid viability; also: potency is read from the fitted curve at half-maximal effect
How it was run: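 Viability is scored by CellTiter-Glo luminescence 48 h after dosing, expressed as percent activity against vehicle and no-cell references. Spheroid formats rely on cells cultured 14 days in stem cell media beforehand.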

[8] = Identifying Small Molecule Inhibitors of Pancreatic Cancer Stem Cells (A278, Adherent) (AID 1259361); also: nearly all actives have a fitted effect of over 35% in size
How it was run: as §1

[9] = Identifying Small Molecule Inhibitors of Pancreatic Cancer Stem Cells (Panc1, Adherent) (AID 1259362); details: Potency: viability; also: potency is read from the fitted curve at half-maximal effect
How it was run: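 Cytotoxicity read by CellTiter-Glo luminescence after 48 h compound exposure at 37C; percent activity scaled between DMSO-treated cells and cell-free wells. Spheroid formats used cells pre-formed 14 days in stem cell media on hydrogel.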

For Cc1cc(C2CCCCC2)n(O)c(=O)c1, the Potency [1] was 2.64 µM (active), the Potency [2] was “inactive” and the Potency [3] was 5.8 µM (active).
For Cc1cc(=O)c2c(O)c3c(O)cc(=O)c4c3c3c(cc(O)c1c23)C(C)(C)C=4O, the Potency [1] was “inactive”, the Potency [2] was 6.31 µM (active) and the Potency [4] was 6.51 µM (active). The Potency [3] was 1.46 µM (active) and 4.69 µM (active).
In the case of CC1(C)NC(=O)N(c2ccc([N+](=O)[O-])c(C(F)(F)F)c2)C1=O, the Potency [1] is reported as “inactive”, the Potency [2] is reported as “inactive” and the Potency [4] is reported as “inactive”. For the same compound, the Potency [3] was 13 µM (active) and inactive.
For CNC[C@@H](O)[C@@H](O)[C@H](O)[C@H](O)CO, the Potency [1] was “inactive”, the Potency [2] was “inactive” and the Potency [4] was “inactive”. For the same compound, the Potency [3] was “inactive”.
In the case of O=C(O)c1cccc(-c2noc(-c3ccccc3F)n2)c1, the Potency [1] is reported as “inactive”, the Potency [2] is reported as “inactive” and the Potency [4] is reported as “inactive”. The Potency [3] was “inactive”.
In the case of CCC[C@@H]1C[C@@H](C(=O)N[C@@H]([C@H]2O[C@H](SC)[C@H](O)[C@@H](O)[C@H]2O)[C@@H](C)O)N(C)C1, the Potency [1] is reported as “inactive”, the Potency [4] is reported as “inactive” and the Potency [3] is reported as “inactive”.
In the case of CNC[C@H](O)c1ccc(O)c(O)c1, the Potency [1] is reported as 38.2 µM (active), the Potency [4] is reported as “inactive” and the Potency [3] is reported as “inactive”.
In the case of C=C(c1ccc(C(=O)O)cc1)c1cc2c(cc1C)C(C)(C)CCC2(C)C, the Potency [1] is reported as “inactive”, the Potency [2] is reported as “inactive” and the Potency [4] is reported as “inactive”. For the same compound, the Potency [3] was “inactive”.
With CC(C)C[C@H](NC(=O)[C@H](Cc1ccccc1)NC(=O)c1cnccn1)B(O)O the Potency [1] was 0.0372 µM (active), the Potency [2] was 12.6 nM (active) and 6.3 nM (active) and the Potency [5] was 16.6 nM (active). The Potency [6] was 1.7 nM (active), the Potency [7] was 10.5 nM (active) and the IC50 (viability decrease) [8] was 3.7 nM (active). For the same compound, the Potency [9] was 14.8 nM (active).
For CCOC(=O)c1c(C)n(C)c2ccc(O)cc12, the Potency [1] was “inactive”, the Potency [2] was “inactive” and the Potency [4] was “inactive”. The Potency [3] was “inactive”.
For COCCCOc1ccnc(CS(=O)c2nc3ccccc3[nH]2)c1C (centres undefined), the Potency [1] was 8.33 µM (active), the Potency [2] was “inactive” and the Potency [4] was “inactive”. The Potency [3] was 3.66 µM (active) and inactive.
With O=C(CS(=O)Cc1ccco1)NCC=CCOc1cc(CN2CCCCC2)ccn1 (centres undefined) the Potency [1] was “inactive”, the Potency [2] was “inactive” and the Potency [4] was “inactive”. For the same compound, the Potency [3] was “inactive”.
In the case of Cc1c(C(=O)NN2CCCCC2)nn(-c2ccc(Cl)cc2Cl)c1-c1ccc(Cl)cc1, the Potency [1] is reported as 26.4 µM (active), the Potency [4] is reported as “inactive” and the Potency [3] is reported as 20.6 µM (active).
In the case of O=C1c2ccccc2-c2n[nH]c3cccc1c23, the Potency [1] is reported as 18.7 µM (active), the Potency [2] is reported as “inactive” and the Potency [4] is reported as “inactive”. The Potency [3] was 18.4 µM (active).
With O=C(O)c1cccnc1Nc1cccc(C(F)(F)F)c1 the Potency [1] was “inactive”, the Potency [2] was “inactive” and the Potency [4] was “inactive”. The Potency [3] was “inactive”.
With CCCCCCCCCCCCCCCCCCCCCCO the Potency [1] was “inactive”, the Potency [2] was “inactive” and the Potency [4] was “inactive”. The Potency [3] was “inactive”.
In the case of Nc1ccn([C@@H]2O[C@H](CO)[C@@H](O)C2O)c(=O)n1 (some centres undefined), the Potency [1] is reported as “inactive”, the Potency [2] is reported as “inactive” and the Potency [4] is reported as “inactive”. For the same compound, the Potency [3] was “inactive”.
In the case of CCOc1cc(CC(=O)N[C@@H](CC(C)C)c2ccccc2N2CCCCC2)ccc1C(=O)O, the Potency [1] is reported as “inactive”, the Potency [2] is reported as “inactive” and the Potency [4] is reported as “inactive”. The Potency [3] was “inactive”.
In the case of Cc1cc2c(s1)Nc1ccccc1N=C2N1CCN(C)CC1, the Potency [1] is reported as “inactive”, the Potency [2] is reported as “inactive” and the Potency [4] is reported as “inactive”. For the same compound, the Potency [3] was “inactive”.
In the case of COc1ccc2cc([C@H](C)C(=O)O)ccc2c1, the Potency [1] is reported as “inactive”, the Potency [2] is reported as “inactive” and the Potency [4] is reported as “inactive”. The Potency [3] was “inactive”.
With CC1=C(C)C(=O)C(C(CCCCCC(=O)O)c2ccccc2)=C(C)C1=O (centres undefined) the Potency [1] was “inactive”, the Potency [2] was “inactive” and the Potency [4] was “inactive”. The Potency [3] was “inactive”.
With O=P(O)(O)C(O)(Cn1ccnc1)P(=O)(O)O the Potency [1] was “inactive”, the Potency [2] was “inactive” and the Potency [4] was “inactive”. For the same compound, the Potency [3] was “inactive”.
In the case of CC(C)(S)[C@@H](N)C(=O)O, the Potency [1] is reported as “inactive”, the Potency [2] is reported as “inactive” and the Potency [4] is reported as “inactive”. For the same compound, the Potency [3] was “inactive”.
With CC[C@]1(O)C[C@H]2CN(CCc3c([nH]c4ccccc34)[C@@](C(=O)OC)(c3cc4c(cc3OC)N(C=O)[C@H]3[C@@](O)(C(=O)OC)[C@H](OC(C)=O)[C@]5(CC)C=CCN6CC[C@]43[C@@H]65)C2)C1 the Potency [1] was “inactive”, the Potency [2] was 0.224 µM (active) and the Potency [4] was “inactive”. The Potency [3] was 1.05 µM (active).
In the case of CCN(CC)C(=S)SSC(=S)N(CC)CC, the Potency [1] is reported as “inactive”, the Potency [2] is reported as “inactive” and the Potency [4] is reported as “inactive”. For the same compound, the Potency [3] was 41.8 nM (active) and inactive.
For CN(C)CCc1c[nH]c2ccc(Cn3cncn3)cc12, the Potency [1] was “inactive”, the Potency [2] was “inactive” and the Potency [4] was “inactive”. For the same compound, the Potency [3] was “inactive”.
In the case of COC(=O)C1=C(C)NC(C)=C(C(=O)OCCCN2CCC(c3ccccc3)(c3ccccc3)CC2)C1c1cccc([N+](=O)[O-])c1 (centres undefined), the Potency [1] is reported as 29.6 µM (active), the Potency [2] is reported as 31.6 µM (active) and the Potency [3] is reported as “inactive and 10.3 µM (active)”.
For c1ccc2[nH]c(-c3cscn3)nc2c1, the Potency [1] was “inactive”, the Potency [2] was “inactive” and the Potency [4] was “inactive”. For the same compound, the Potency [3] was “inactive”.
For CN1C(C(=O)Nc2ccccn2)=C(O)c2sccc2S1(=O)=O, the Potency [1] was “inactive”, the Potency [2] was “inactive” and the Potency [4] was “inactive”. For the same compound, the Potency [3] was “inactive”.
In the case of O=C(c1ccccc1)c1ccc2n1CCC2C(=O)O (centres undefined), the Potency [1] is reported as 3.72 µM (active), the Potency [2] is reported as “inactive” and the Potency [4] is reported as “inactive”. The Potency [3] was “inactive”.
In the case of C[C@@H](N)C1CCC(C(=O)Nc2ccncc2)CC1 (some centres undefined), the Potency [1] is reported as “inactive”, the Potency [5] is reported as “inactive” and the Potency [7] is reported as “inactive”. The IC50 (viability decrease) [8] was “inactive” and the Potency [3] was “inactive”.
For c1cnc2cc3c(cc2n1)C1CNCC3C1, the Potency [1] was “inactive” and the Potency [3] was “inactive”.
In the case of O=c1c(O)c(-c2cc(O)c(O)c(O)c2)oc2cc(O)cc(O)c12, the Potency [1] is reported as “inactive” and the Potency [3] is reported as “inactive”.
With CC(=O)N1CCN(c2ccc(OC[C@H]3CO[C@](Cn4ccnc4)(c4ccc(Cl)cc4Cl)O3)cc2)CC1 the Potency [2] was “inactive” and the Potency [4] was “inactive”.
